Where “and” joins values, the source holds several entries; their conditions need not be identical. Identical values can stand only once. Records with an inconclusive call do not appear. Calls of active or inactive are those of the source. Unless noted, calls follow the shape of the dose curve; as a rule, active = well fitted curve in the direction sought with a large enough effect; inconclusive = small, poorly fitted or top-dose-only effect, or another doubt; inactive = no such curve, though single readings can be large; an effect the other way counts as inactive or inconclusive.

Eleven molecules from PubChem BioAssay (NCATS) can be followed below.

The nature of assay [1]: Cellular Toxicity (caspase-3) NIH 3T3 (AID 666).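 Also: caspase signal read after 16 h compound exposure.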 To be noted: NIH 3T3 caspase-3 activation, apoptosis/toxicity, 0% DMSO, 100% is 100 µM tamoxifen; series mostly up to 92.2 µM. In a few lines:
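Mouse NIH 3T3 fibroblasts (1000 cells/well) were treated with compound for 16 hr at 37°C in complete medium; caspase-3/7 activity was read by Caspase-Glo luminescence. Normalized to DMSO and 100 uM tamoxifen; AC50 from Hill fits.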

Assay [2] in a line: Cellular Toxicity (caspase-3) Renal Proximal Tubule (AID 667).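 Also: cells exposed to compound for 16 hours at 37 °C before detection.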 The following applies: renal proximal tubule cells, primary cells freshly taken from rat, solvent-only wells 0%, staurosporine 100%; series mostly up to 91.7 µM. In a few lines: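 In qHTS format, rat primary proximal tubule cells seeded at 1000 per well are exposed to compounds for 16 hours at 37 °C. An increase in Caspase-Glo 3/7 luminescence indicates caspase activation.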

Assay [3] concerns the target Guanine nucleotide-binding protein G(i) subunit alpha-1 (Homo sapiens) (UniProt P63096). Nature of the assay: qHTS Assay for Inhibitors of RGS12 GoLoco Motif Activity (Green Fluorophore) (AID 879).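 Also: negative values mean loss of peptide binding seen as reduced polarization.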 The following applies: Galphai1/FITC-RGS12 GoLoco peptide, fluorescence polarization; series mostly up to 57.1 µM. In a few lines:
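Fluorescence polarization assay: 50 nM Gαi1 with 10 nM FITC-labeled RGS12 GoLoco peptide in 10 mM Tris pH 7.5, 150 mM NaCl, 0.1 mM GDP, 0.05% NP40, 10 min at room temperature with compound.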
A general note: Quantitative high-throughput screening tests each substance at several concentrations.

The target of assay [4] is Cytochrome P450 3A4 (Homo sapiens) (UniProt P08684). Briefly: qHTS Assay for Inhibitors and Substrates of Cytochrome P450 3A4 (AID 884). Also: nearly all actives have a fitted effect of over 50% in size. The following applies: recombinant CYP3A4, Luciferin-PPXE luminescence; series mostly up to 57.1 µM. An outline of the steps:
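20 nM human CYP3A4 with 25 uM Luciferin-PPXE (at KM) in 200 mM KPO4, preincubated 10 min with compound; NADPH regeneration started a 60 min RT reaction. Luciferin detected by luminescence, normalized to 57 uM ketoconazole as full inhibition.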

Assay [5] concerns the target Cytochrome P450 2D6 (Homo sapiens) (UniProt P10635). Nature of the assay: qHTS Assay for Inhibitors and Substrates of Cytochrome P450 2D6 (AID 891).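 Also: luciferin methyl ether substrate demethylated by CYP2D6 with NADPH regeneration; nearly all actives have a fitted effect of over 60% in size.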 To be noted: recombinant CYP2D6, luciferin-ME EGE luminescence; series mostly up to 57.1 µM. In a few lines:
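Human CYP2D6 (5 nM) with 30 uM Luciferin-ME EGE (at Km) in 100 mM KPO4, compound preincubated 10 min, then NADPH regeneration system for 60 min at room temperature. Luciferin read by luminescence; normalized to 1.43 uM quinidine.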

Assay [6] concerns the target Cytochrome P450 2C19 (Homo sapiens) (UniProt P33261). Nature of the assay: qHTS Assay for Inhibitors and Substrates of Cytochrome P450 2C19 (AID 899). Also: nearly all actives have a fitted effect of over 60% in size. The following applies: recombinant CYP2C19, luciferin-H EGE luminescence; series mostly up to 57.1 µM. An outline of the steps:
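Reactions contain 5nM enzyme, 10uM Luciferin-H EGE (KM) and 50mM KPO4; compound preincubates 10 min at 37C, NADPH regeneration starts turnover for 60 min. Luminescence after detection reagent gives activity.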

Assay [7] in a line: Confirmation and Secondary Assay for Modulators of Hemoglobin Beta Chain Splicing at IVS2 654 locus (AID 910).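 Also: HeLa cells stably carrying EGFP split by mutant beta-globin IVS2-654 intron; per-well total GFP intensity by laser scanning cytometry after 2-day treatment.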 The following applies: HeLa EGFP-654 splicing reporter, GFP fluorescence, 48 h; series mostly up to 46.1 µM. In a few lines: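 Readout: per-well total peak green fluorescence (488 nm ex, 500–520 nm em) from objects 5–250 µm, reflecting correct splicing of an EGFP-654 reporter. Compounds were applied for 2 days at 37 °C to overnight-plated HeLa EGFP-654 cells; controls were DMSO and 500 nM IVS2-654 PNA.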

The target in assay [8] is Cytochrome P450 2C9 (Homo sapiens) (UniProt P11712). Briefly: qHTS Assay for Inhibitors and Substrates of Cytochrome P450 2C9 (AID 883). Also: nearly all actives have a fitted effect of over 60% in size. Also: potency is read from the fitted curve at half-maximal effect. To be noted: recombinant CYP2C9, luciferin-H luminescence, 60 min; series mostly up to 57.1 µM. In a few lines:
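Turnover of Luciferin-H (100uM, KM) by 10nM human CYP2C9 was measured over 60 min at 37C with NADPH regeneration; inhibitors and some substrates reduce luminescence. Data normalized to sulphaphenazole 57uM.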

The target of assay [9] is Cytochrome P450 3A4 (Homo sapiens) (UniProt P08684). Nature of the assay: qHTS Assay for Activators of Cytochrome P450 3A4 (AID 885). Also: nearly all actives have a fitted effect of over 65% in size. The following applies: recombinant CYP3A4, Luciferin-PPXE luminescence, 60 min; series mostly up to 57.1 µM. In a few lines:
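Steps: enzyme/substrate mix dispensed; compound added, 10 min RT; NADPH regeneration solution added, 60 min RT; luciferin detection buffer stops reaction; 20 min later luminescence measured.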

Assay [10] can be described thus: qHTS Assay for Identification of Small Molecule Antagonists for NFkB Signaling Pathway (AID 895; active = well fitted inhibition curve with a large enough effect in the signal ratio, with a control signal flat, not every such curve was filed as active; the % refers to the signal ratio). The following applies: NFkB beta-lactamase reporter cells, FRET ratio 460/530, stimulated with 10 pM TNF alpha; series mostly up to 38.3 µM. In a few lines: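 Beta-lactamase reporter read-out (460 and 530 nm emission ratio, 405 nm excitation, 2 hrs substrate loading RT) after 5 hr stimulation with 10 pM TNF alpha in compound-treated NFkB-bla ME-180 cells in low-serum medium.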

Sequence of Guanine nucleotide-binding protein G(i) subunit alpha-1 (Homo sapiens) (P63096 whole entry, looked up): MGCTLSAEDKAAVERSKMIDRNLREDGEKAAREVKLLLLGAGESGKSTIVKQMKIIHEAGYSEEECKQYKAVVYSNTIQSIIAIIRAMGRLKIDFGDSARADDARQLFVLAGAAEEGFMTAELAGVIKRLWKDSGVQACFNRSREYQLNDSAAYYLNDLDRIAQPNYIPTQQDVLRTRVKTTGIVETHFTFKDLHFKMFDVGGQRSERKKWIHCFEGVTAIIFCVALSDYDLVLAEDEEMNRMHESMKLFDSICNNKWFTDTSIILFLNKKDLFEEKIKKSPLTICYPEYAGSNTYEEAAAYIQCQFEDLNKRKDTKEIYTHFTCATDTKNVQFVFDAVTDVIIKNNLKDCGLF
Sequence of Cytochrome P450 2C9 (Homo sapiens) (P11712 whole entry, looked up): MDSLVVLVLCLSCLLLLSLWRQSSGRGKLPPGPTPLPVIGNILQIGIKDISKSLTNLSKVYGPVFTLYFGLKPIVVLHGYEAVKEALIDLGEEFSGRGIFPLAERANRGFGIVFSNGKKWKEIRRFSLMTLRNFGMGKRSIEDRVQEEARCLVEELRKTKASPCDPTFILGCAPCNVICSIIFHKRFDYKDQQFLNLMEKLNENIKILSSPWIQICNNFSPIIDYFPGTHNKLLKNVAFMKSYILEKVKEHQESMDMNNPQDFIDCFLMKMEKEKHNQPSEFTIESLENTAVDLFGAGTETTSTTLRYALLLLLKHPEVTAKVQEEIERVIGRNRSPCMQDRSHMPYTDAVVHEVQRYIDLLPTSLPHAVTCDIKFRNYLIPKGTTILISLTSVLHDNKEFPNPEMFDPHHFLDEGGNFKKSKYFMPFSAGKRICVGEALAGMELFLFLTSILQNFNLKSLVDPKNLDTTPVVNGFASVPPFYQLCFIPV
Sequence of Cytochrome P450 2C19 (Homo sapiens) (P33261 whole entry, looked up): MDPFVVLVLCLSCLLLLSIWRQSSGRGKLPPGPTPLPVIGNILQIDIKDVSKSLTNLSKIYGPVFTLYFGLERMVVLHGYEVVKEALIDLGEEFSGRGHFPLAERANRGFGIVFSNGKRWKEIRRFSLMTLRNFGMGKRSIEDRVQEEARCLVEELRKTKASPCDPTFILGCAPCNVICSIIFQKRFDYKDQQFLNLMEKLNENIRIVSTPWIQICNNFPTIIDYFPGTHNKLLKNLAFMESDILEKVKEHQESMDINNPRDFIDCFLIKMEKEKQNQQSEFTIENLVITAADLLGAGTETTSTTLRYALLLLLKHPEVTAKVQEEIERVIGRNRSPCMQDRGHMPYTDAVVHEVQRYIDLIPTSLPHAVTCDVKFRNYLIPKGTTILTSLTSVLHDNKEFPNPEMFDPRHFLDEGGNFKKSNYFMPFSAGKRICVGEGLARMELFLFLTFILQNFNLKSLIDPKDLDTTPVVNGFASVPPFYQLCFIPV
Sequence of Cytochrome P450 2D6 (Homo sapiens) (P10635 whole entry, looked up): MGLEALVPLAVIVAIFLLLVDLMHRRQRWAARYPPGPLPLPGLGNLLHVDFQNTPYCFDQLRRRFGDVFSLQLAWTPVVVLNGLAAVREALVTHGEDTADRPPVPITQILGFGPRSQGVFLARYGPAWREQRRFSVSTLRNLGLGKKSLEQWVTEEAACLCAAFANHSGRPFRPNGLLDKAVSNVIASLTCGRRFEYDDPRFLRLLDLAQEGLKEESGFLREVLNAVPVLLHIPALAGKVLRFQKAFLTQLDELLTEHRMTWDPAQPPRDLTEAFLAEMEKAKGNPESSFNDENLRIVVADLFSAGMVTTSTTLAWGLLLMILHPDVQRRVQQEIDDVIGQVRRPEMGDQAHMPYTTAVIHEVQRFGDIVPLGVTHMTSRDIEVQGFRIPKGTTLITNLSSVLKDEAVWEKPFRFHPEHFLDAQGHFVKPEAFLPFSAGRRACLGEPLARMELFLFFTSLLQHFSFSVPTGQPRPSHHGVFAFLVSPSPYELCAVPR
Sequence of Cytochrome P450 3A4 (Homo sapiens) (P08684 whole entry, looked up): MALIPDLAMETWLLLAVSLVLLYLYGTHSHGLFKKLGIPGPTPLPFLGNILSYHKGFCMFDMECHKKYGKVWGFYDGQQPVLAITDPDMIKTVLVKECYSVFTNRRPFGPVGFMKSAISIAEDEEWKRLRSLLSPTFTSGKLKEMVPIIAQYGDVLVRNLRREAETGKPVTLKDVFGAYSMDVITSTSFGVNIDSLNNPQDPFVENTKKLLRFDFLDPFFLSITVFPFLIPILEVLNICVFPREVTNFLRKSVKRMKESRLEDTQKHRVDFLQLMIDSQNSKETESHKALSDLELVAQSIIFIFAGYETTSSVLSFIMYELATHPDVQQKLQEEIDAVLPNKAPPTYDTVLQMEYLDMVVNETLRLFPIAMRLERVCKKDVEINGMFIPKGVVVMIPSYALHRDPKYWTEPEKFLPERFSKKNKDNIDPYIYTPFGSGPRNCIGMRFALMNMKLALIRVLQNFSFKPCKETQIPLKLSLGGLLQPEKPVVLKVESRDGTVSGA

In the case of `COc1ccc2c(c1)c(CC(=O)O)c(C)n2C(=O)c1ccc(Cl)cc1`, the molecule was called inactive in [1], in [2] and in [4]. The Potency result in assay [3], in [5], in assay [6] and in assay [7] was “inactive” throughout.

On to `CS(=O)(=O)Nc1ccc([N+](=O)[O-])cc1Oc1ccccc1`, for which the Potency result in assay [3], in assay [9], in assay [5], in assay [10], in assay [6] and in assay [7] was “inactive” in each case. Moreover, the Potency in assay [8] was 10 µM (active) and 3.16 µM (active).

In the case of `Cc1cnc(C(=O)NCCc2ccc(S(=O)(=O)NC(=O)NC3CCCCC3)cc2)cn1`, the Potency result in assay [3] was “inactive”.

As to `O=c1[nH]cc(F)c(=O)[nH]1`, the call in assay [1], in [2] and in assay [4] was inactive. For the same molecule, the Potency entry in assay [3], in assay [8], in assay [5] and in [6] was “inactive” throughout.

On to `CC[N+](CC)(CC)CCOc1cccc(OCC[N+](CC)(CC)CC)c1OCC[N+](CC)(CC)CC`, for which the Potency entry in assay [3] is “inactive”.

In the case of `COc1ccc2[nH]cc(CCNC(C)=O)c2c1`, the molecule was classed as inactive in assay [1] and in assay [2]. The Potency entry in assay [3], in [10] and in assay [7] was “inactive” each time.

For `CC(COc1ccccc1)N(CCCl)Cc1ccccc1` (stereo not drawn), the call in assay [1] was inactive. In addition, the Potency result in assay [9] and in assay [7] was “inactive” throughout.

Turning to `N[C@@H](Cc1c[nH]c2ccc(O)cc12)C(=O)O`, the molecule was called inactive in assay [1] and in [2]. Further, the Potency result in assay [3], in [8], in assay [9], in [5] and in assay [6] was “inactive” throughout.

For `COC(=O)Nc1nc2ccc(C(=O)c3cccs3)cc2[nH]1`, the Potency result in [3], in assay [8], in [5], in [6] and in assay [7] was “inactive” in each case. Besides, in assay [4], the outcome was inactive.

As for `Nc1ccn([C@H]2CC[C@@H](CO)O2)c(=O)n1`, the outcome in assay [1], in assay [2] and in assay [4] was inactive. Further, the Potency result in [3] and in assay [7] was “inactive” in each case.

For the molecule `CCC1(c2ccccc2)C(=O)NCNC1=O`, the outcome in assay [1], in [2] and in [4] was inactive. Further, the Potency entry in assay [3], in [8], in assay [5], in assay [10], in assay [6] and in assay [7] was “inactive” in each case.
